From paper PMC7862700, “An all-to-all approach to the identification of sequence-specific readers for epigenetic DNA modifications on cytosine” come the findings set out here.

Experiment in all cases: DAPPL (digital affinity profiling via proximity ligation, sequencing); 10 mM Tris-HCl pH 7.5, 50 mM NaCl, 1 mM DTT, 4% glycerol, room temperature, 30 min; GST-TFs on glutathione beads, 16-mer random dsDNA library, 0.1% formaldehyde crosslink after washing; high values mean tight binding
One experiment deals with T1, FEV (Homo sapiens, UniProt Q99581 1-238).
T1 sequence: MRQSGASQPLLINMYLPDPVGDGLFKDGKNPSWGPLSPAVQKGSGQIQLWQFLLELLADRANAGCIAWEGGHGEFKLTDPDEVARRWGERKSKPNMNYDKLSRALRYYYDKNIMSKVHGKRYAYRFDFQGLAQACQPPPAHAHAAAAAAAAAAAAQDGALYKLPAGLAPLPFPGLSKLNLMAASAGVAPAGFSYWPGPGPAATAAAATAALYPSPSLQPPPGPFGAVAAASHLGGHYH
The conditions noted are these: protein: recombinant; tags: N-terminal GST; dsDNA, one strand shown. In short, it runs like this: (§1)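 After expression in yeast as GST fusions, human transcription factors were bound to glutathione beads, DNA-barcoded and mixed with a tag-only sample. The pools were incubated with 200 nmole of a 16-mer random double-stranded DNA library in Tris/NaCl/DTT/glycerol buffer (30 min, room temperature), washed and crosslinked with 0.1% formaldehyde. Proximity ligation with BsaI/T4 ligase ran for 1 h at 37 °C, before PCR amplification and sequencing on an Illumina NextSeq500. Binding signal is a hexamer's read frequency for a factor divided by its frequency for the tag-only sample.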

The target of another experiment is ETV5 (Homo sapiens, UniProt P41161 1-510). The conditions noted are these: protein: recombinant; tags: N-terminal GST; dsDNA, one strand shown. A digest of the protocol: as §1
Sequence of ETV5 (P41161 whole entry): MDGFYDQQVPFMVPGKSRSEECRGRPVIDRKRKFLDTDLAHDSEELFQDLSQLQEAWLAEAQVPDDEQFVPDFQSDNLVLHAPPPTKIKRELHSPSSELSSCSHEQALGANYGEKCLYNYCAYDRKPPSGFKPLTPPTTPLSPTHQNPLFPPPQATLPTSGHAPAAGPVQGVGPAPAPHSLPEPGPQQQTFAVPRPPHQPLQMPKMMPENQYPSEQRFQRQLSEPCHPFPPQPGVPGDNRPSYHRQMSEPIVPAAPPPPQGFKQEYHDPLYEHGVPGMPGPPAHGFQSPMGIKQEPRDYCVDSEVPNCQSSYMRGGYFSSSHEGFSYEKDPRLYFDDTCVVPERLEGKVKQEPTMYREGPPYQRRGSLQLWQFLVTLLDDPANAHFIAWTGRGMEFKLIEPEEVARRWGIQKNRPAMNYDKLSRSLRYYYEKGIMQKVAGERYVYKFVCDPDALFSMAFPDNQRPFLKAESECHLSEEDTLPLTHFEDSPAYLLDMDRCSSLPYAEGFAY
In the next experiment the target is HSF1 (Homo sapiens, UniProt Q00613 1-529). The conditions noted are these: protein: recombinant; tags: N-terminal GST; chain copies: 3; dsDNA, one strand shown. In short, it runs like this: as §1
Sequence of HSF1 (Q00613 whole entry): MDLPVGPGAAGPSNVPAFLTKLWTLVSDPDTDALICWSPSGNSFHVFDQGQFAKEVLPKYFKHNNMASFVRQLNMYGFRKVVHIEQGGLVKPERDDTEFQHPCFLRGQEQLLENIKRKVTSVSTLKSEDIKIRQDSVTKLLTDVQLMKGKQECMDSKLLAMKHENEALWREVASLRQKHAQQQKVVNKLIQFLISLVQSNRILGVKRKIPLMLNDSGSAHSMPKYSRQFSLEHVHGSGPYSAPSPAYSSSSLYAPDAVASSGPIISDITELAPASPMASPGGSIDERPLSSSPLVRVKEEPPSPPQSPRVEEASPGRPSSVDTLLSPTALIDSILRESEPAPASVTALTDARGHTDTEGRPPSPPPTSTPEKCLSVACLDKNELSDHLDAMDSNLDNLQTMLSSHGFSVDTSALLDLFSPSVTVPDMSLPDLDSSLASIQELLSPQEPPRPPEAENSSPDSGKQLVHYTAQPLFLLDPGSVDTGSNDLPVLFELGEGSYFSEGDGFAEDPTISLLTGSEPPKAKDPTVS
Another experiment addresses T2, SPIC (Homo sapiens, UniProt Q8N5J4 1-248).
T2 sequence: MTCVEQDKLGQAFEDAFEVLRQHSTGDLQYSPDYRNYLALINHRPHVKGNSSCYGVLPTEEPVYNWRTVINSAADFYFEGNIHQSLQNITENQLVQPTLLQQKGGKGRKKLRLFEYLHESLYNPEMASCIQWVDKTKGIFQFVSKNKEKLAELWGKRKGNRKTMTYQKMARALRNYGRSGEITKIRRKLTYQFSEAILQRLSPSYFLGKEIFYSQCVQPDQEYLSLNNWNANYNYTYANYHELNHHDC
Particulars: protein: recombinant; tags: N-terminal GST; dsDNA, one strand shown. In short, it runs like this: as §1

For the next experiment, the target named is ELF4 (Homo sapiens, UniProt Q99607 1-663). Particulars: protein: recombinant; tags: N-terminal GST; dsDNA, one strand shown. In short, it runs like this:
as §1

Another experiment addresses T3, ELK4 (Homo sapiens, UniProt P28324-2 1-405).
T3 sequence: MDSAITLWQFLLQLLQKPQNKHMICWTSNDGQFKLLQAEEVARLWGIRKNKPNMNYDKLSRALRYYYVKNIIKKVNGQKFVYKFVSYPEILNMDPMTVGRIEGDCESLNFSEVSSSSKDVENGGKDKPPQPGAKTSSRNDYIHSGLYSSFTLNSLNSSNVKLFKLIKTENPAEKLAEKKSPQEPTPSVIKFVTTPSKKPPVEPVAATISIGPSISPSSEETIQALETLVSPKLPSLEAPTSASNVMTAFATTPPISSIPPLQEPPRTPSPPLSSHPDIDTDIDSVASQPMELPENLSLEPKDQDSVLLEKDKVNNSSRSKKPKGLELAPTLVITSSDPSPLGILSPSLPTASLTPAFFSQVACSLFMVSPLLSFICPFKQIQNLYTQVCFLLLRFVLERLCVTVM
The conditions noted are these: protein: recombinant; tags: N-terminal GST; dsDNA, one strand shown. In short, it runs like this: as §1

The target in the next experiment is T4, ETV2 (Homo sapiens, UniProt O00321 1-342).
T4 sequence: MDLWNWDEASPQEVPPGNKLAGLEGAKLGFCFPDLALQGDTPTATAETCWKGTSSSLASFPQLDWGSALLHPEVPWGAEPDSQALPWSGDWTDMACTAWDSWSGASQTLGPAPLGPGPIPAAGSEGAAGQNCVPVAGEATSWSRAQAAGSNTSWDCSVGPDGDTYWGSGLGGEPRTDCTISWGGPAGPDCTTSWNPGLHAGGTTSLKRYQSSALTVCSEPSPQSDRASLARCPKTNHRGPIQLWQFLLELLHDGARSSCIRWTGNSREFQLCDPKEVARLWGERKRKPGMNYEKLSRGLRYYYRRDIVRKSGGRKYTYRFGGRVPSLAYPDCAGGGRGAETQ
The conditions noted are these: protein: recombinant; tags: N-terminal GST; dsDNA, one strand shown. In short, it runs like this: as §1

The target of the next experiment is T5, ELF3 (Homo sapiens, UniProt P78545 1-371).
T5 sequence: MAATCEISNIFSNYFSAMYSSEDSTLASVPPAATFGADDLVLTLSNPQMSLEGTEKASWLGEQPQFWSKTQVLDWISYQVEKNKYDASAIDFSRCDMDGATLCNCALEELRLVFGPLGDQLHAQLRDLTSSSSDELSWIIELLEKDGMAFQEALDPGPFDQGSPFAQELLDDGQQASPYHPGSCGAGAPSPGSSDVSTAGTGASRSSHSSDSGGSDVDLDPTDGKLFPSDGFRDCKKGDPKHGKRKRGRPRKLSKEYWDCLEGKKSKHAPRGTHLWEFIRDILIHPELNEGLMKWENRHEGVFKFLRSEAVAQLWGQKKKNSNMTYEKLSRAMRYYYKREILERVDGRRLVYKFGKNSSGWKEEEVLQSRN
The conditions noted are these: protein: recombinant; tags: N-terminal GST; dsDNA, one strand shown. In short, it runs like this:
as §1

A further experiment deals with CRX (Homo sapiens, UniProt O43186 1-299). The conditions noted are these: protein: recombinant; tags: N-terminal GST; dsDNA, one strand shown. In short, it runs like this:
as §1

The target of the next experiment is ETV1 (Homo sapiens, UniProt P50549 1-477). Particulars: protein: recombinant; tags: N-terminal GST; dsDNA, one strand shown. In short, it runs like this: as §1
Sequence of ETV1 (P50549 whole entry): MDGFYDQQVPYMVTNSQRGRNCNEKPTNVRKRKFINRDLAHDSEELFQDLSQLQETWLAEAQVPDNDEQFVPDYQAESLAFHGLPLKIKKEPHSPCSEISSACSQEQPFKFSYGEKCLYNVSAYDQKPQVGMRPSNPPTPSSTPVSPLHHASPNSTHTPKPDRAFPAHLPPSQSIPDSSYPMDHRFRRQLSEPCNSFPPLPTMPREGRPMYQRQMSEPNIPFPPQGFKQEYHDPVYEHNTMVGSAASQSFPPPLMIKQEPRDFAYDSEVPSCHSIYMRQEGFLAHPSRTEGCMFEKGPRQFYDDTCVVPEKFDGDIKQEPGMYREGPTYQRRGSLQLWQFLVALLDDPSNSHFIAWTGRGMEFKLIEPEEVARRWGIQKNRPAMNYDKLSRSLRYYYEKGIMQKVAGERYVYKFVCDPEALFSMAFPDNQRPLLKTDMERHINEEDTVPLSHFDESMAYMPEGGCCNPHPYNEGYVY
In a further experiment the target is T6, ERF (Homo sapiens, UniProt P50548 1-548).
T6 sequence: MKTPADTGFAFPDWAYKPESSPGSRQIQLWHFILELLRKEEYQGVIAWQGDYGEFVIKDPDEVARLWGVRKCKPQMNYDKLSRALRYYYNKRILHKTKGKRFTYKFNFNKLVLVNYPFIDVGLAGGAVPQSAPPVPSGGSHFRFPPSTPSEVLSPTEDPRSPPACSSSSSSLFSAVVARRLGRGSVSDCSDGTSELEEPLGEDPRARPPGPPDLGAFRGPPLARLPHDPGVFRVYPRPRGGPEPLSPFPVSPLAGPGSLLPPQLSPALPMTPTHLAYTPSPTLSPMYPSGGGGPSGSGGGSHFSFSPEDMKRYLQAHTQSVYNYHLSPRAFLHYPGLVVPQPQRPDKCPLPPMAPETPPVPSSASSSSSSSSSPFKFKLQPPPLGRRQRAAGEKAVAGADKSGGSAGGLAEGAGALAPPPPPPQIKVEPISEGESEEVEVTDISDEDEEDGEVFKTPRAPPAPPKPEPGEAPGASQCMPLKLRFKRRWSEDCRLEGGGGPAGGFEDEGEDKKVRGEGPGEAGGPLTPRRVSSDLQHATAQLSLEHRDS
Particulars: protein: recombinant; tags: N-terminal GST; dsDNA, one strand shown. A digest of the protocol:
as §1

The next experiment deals with T7, ETV3L (Homo sapiens, UniProt Q6ZN32 1-361).
T7 sequence: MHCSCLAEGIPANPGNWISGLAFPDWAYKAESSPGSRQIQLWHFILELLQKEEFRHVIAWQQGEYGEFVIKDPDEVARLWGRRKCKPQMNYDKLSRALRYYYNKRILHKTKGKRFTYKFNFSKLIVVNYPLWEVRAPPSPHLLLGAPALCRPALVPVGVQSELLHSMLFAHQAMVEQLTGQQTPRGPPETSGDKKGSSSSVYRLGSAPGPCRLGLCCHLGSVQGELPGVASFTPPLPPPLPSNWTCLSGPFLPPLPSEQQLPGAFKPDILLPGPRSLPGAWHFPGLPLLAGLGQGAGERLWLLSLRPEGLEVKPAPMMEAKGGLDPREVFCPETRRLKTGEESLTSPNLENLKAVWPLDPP
The conditions noted are these: protein: recombinant; tags: N-terminal GST; dsDNA, one strand shown. In short, it runs like this: as §1

A further experiment addresses T8, ETS2 (Homo sapiens, UniProt P15036 1-469).
T8 sequence: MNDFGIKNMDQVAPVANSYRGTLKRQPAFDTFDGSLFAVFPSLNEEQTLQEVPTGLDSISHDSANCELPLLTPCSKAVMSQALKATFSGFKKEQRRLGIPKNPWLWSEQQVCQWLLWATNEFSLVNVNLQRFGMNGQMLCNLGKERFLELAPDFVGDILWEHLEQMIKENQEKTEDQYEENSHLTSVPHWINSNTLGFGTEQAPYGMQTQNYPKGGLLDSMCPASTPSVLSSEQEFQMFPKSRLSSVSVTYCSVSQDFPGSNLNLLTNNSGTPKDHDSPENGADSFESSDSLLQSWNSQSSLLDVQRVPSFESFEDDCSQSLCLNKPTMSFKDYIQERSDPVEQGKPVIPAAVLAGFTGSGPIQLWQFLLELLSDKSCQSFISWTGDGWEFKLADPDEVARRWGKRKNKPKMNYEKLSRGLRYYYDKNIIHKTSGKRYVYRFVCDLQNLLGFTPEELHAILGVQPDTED
Particulars: protein: recombinant; tags: N-terminal GST; dsDNA, one strand shown. In short, it runs like this: as §1

A further experiment addresses T9, SPDEF (Homo sapiens, UniProt O95238 1-335).
T9 sequence: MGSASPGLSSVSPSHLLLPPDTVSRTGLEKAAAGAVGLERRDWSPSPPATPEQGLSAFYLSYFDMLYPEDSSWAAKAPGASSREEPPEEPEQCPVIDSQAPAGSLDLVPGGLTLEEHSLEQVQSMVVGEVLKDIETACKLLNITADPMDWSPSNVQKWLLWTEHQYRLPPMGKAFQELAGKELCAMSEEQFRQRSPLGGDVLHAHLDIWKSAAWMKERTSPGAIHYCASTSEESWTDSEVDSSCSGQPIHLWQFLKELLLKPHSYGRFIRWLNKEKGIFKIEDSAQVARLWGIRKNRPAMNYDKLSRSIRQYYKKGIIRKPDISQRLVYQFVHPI
The conditions noted are these: protein: recombinant; tags: N-terminal GST; dsDNA, one strand shown. In short, it runs like this:
as §1

A further experiment concerns the target T10, ETV7 (Homo sapiens, UniProt Q9Y603 1-341).
T10 sequence: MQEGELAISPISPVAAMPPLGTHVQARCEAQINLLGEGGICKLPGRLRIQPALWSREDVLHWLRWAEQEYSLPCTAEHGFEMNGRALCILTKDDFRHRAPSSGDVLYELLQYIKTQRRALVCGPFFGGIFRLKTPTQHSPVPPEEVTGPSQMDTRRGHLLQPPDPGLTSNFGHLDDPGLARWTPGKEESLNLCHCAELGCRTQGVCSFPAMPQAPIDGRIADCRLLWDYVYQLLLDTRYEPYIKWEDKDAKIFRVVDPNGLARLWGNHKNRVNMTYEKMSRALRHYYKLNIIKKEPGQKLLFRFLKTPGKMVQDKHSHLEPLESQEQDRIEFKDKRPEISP
The conditions noted are these: protein: recombinant; tags: N-terminal GST; dsDNA, one strand shown. A digest of the protocol: as §1

The target of a further experiment is T11, ELF5 (Homo sapiens, UniProt Q9UKW6-2 1-255).
T11 sequence: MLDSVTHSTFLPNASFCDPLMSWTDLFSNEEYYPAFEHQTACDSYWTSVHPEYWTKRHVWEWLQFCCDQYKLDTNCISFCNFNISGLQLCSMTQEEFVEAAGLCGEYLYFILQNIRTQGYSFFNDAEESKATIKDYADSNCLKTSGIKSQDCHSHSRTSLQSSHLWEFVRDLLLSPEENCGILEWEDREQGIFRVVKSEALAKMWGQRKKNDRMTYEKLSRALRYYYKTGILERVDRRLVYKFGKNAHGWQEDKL
The conditions noted are these: protein: recombinant; tags: N-terminal GST; dsDNA, one strand shown. A digest of the protocol:
as §1

The target in the next experiment is T12, ETV3 (Homo sapiens, UniProt P41162-2 1-143).
T12 sequence: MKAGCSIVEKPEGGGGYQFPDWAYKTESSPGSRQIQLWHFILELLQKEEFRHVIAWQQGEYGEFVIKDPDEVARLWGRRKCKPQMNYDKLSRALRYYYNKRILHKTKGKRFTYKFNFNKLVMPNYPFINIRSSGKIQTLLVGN
Particulars: protein: recombinant; tags: N-terminal GST; dsDNA, one strand shown. In short, it runs like this:
as §1

The next experiment deals with ETV6 (Homo sapiens, UniProt P41212 1-452). The conditions noted are these: protein: recombinant; tags: N-terminal GST; dsDNA, one strand shown. In short, it runs like this:
as §1

Sequence of CRX (O43186 whole entry): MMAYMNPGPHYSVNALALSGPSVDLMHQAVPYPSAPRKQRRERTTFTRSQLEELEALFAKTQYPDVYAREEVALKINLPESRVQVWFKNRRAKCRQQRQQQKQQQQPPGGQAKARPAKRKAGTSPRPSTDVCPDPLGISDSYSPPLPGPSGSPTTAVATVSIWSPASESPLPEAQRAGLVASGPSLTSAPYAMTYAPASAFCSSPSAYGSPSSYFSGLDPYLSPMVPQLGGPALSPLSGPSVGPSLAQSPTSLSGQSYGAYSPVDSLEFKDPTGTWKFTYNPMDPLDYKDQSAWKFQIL
Sequence of ETV6 (P41212 whole entry): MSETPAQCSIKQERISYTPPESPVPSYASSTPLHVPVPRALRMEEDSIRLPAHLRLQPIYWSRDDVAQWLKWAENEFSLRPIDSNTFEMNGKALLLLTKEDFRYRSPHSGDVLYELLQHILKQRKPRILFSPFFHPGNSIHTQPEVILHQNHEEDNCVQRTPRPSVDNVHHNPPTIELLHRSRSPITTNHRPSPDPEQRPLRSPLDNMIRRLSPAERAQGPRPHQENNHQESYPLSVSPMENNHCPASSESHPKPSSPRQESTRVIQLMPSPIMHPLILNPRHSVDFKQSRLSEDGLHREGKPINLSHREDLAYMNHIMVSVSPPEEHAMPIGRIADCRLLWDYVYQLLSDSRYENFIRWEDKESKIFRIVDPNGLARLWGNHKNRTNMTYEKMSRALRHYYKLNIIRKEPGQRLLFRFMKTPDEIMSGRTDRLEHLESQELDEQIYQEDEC
Sequence of ELF4 (Q99607 whole entry): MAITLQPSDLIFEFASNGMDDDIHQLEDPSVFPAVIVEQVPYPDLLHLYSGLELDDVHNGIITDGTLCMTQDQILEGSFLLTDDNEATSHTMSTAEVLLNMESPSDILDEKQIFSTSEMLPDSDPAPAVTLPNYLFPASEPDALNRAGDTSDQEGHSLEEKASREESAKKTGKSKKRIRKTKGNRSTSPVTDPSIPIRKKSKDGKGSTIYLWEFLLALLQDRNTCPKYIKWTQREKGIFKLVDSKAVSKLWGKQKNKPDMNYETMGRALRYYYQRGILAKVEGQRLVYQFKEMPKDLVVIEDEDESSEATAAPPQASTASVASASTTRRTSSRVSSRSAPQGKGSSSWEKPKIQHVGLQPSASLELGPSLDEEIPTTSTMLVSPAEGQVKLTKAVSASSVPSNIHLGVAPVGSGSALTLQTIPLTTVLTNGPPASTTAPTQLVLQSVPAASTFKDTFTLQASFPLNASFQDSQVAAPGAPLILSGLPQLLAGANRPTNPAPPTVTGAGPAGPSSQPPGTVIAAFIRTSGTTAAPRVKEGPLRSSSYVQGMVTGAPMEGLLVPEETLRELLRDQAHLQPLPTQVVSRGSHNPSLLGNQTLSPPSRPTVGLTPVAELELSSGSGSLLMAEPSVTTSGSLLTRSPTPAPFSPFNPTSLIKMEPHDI

In the case of TCTGGC, the binding signal with FEV was 1.16 fold enrichment (6-mer frequency, TF over GST control); in the experiment with ETV5, 1.11 fold enrichment (6-mer frequency, TF over GST control); with HSF1 it was 1.89 fold enrichment (6-mer frequency, TF over GST control); in the experiment with SPIC, 1.38 fold enrichment (6-mer frequency, TF over GST control); with ELF4, 1.4 fold enrichment (6-mer frequency, TF over GST control); with ELK4, 1.44 fold enrichment (6-mer frequency, TF over GST control). Also, the binding signal in the experiment with ETV2 is 1.28 fold enrichment (6-mer frequency, TF over GST control); with ELF3, 1.03 fold enrichment (6-mer frequency, TF over GST control); with CRX, 1.31 fold enrichment (6-mer frequency, TF over GST control); in the experiment with ETV1, 1.24 fold enrichment (6-mer frequency, TF over GST control); in the experiment with ERF, 1.31 fold enrichment (6-mer frequency, TF over GST control); in the experiment with ETV3L, 1.11 fold enrichment (6-mer frequency, TF over GST control). Moreover, the binding signal was 1.21 fold enrichment (6-mer frequency, TF over GST control) with ETS2; 1.15 fold enrichment (6-mer frequency, TF over GST control) with SPDEF; 1.24 fold enrichment (6-mer frequency, TF over GST control) with ETV7; 1.08 fold enrichment (6-mer frequency, TF over GST control) with ELF5; 1.06 fold enrichment (6-mer frequency, TF over GST control) with ETV3; 1.19 fold enrichment (6-mer frequency, TF over GST control) in the experiment with ETV6.
